Source: PubChem BioAssay
Shown are actives, neighbours in structure and some others; about 4.1% of the full set was active somewhere.
hgDAF12 agonist = activates the H. glycines DAF-12 receptor ligand-binding domain; HEK293 GAL4-hgDAF12 UAS-luciferase reporter, agonist luminescence; normalized to butyrate control; activation, % at 6.8 µM; hit rate 1.8% among 370,000; AID 687014;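 active means activation above a cutoff set at the mean of all screened compounds plus 3 SD, cut at about 10% in these data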;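 further: 0% = DMSO wells and 100% = sodium butyrate wells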
DAX1 inh-1 = inhibitors of DAX1 repression of SF-1 activated StAR promoter. hit rate 1.1% among 370,000. inhibition, % at 6.8 µM. HEK293T StAR-luciferase reporter, SF-1/DAX-1 repression relief;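 active means inhibition above the mean over all tested compounds plus 3 SD, cut at about 3.6% in these data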;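 further: 0% = DAX-1 cells with DMSO and 100% = cells lacking DAX-1 with DMSO; higher inhibition means more luminescence from relief of DAX-1 repression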
hcDAF-12 act = H. contortus DAF-12 activation, primary screen. AID 652067. activation, % at 6.8 µM. HEK293 hcDAF-12 lit1-tk-luc reporter, luminescence; 0% DMSO, 100% Δ7-dafachronic acid. hit rate 1.4% among 370,000;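 active means activation above the mean of all tested compounds plus 3 SD, cut at about 5.5% in these data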;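 further: 100% = response to 3 µM Δ7-dafachronic acid high control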
ssDAF12 agonist = activators of S. stercoralis DAF-12 nuclear receptor | HEK293 ssDAF-12/GRIP1 lit1-tk-luc reporter, luminescence; % of 3 µM dafachronic acid response | activation, % at 6.8 µM | hit rate 1% among 370,000 | AID 652126;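 active means activation above the mean over all tested compounds plus 3 SD, cut at about 0.9% in these data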;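 further: 0% = DMSO-only wells and 100% = 3 µM delta7-dafachronic acid wells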
DAX1 inh-2 = inhibitors of human orphan nuclear receptor DAX1 (NR0B1) | inhibition, % at 6.75 µM | hit rate 0.99% among 340,000 | HEK293 Gal4-DAX1 luciferase reporter, luminescence | AID 504766;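 active means inhibition above the mean over all tested compounds plus 3 SD, cut at about 4.2% in these data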;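 further: 0% = DAX1-transfected cells with DMSO and 100% = empty-vector control cells with DMSO; inhibition shows as a rise in luminescence from relieved DAX1 repression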
LXRb hcDAF ctr = LXR-beta agonism as hcDAF-12 counter-screen; AID 743027; 3,400 tested, under 10 active; activation, % at 6.8 µM; HEK293 Gal4-LXR tk-luc reporter, luminescence, 24 h; normalized: DMSO 0%, positive control 100%; shares compounds with hcDAF-12 act;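 active means mean percent activation of the reporter above a cutoff set as the average over tested compounds plus their standard deviation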
Target sequence (P55055 whole entry, looked up, the tested form may be a part): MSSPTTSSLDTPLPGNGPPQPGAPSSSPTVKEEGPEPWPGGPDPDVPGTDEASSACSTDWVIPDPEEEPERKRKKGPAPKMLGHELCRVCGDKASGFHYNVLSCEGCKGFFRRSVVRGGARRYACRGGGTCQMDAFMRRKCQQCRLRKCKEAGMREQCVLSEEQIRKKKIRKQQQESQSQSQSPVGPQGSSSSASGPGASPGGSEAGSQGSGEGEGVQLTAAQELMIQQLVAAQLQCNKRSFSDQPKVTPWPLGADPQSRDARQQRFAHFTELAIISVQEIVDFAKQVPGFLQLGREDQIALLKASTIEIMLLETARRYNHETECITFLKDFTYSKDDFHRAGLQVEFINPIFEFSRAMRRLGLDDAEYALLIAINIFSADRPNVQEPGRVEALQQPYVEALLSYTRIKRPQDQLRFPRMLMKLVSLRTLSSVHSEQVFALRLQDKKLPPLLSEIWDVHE
hcDAF12 conf = confirmation of H. contortus DAF-12 agonists. hit rate 61% among 3,400. HEK293 hcDAF-12 lit1-tk-luc reporter, luminescence; % of Δ7-dafachronic acid response. shares compounds with hcDAF-12 act. activation, % at 6.8 µM;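 active means mean activation across triplicate tests above the threshold derived from the earlier primary screen, cut at about 5.5% in these data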;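 further: 0% = DMSO only wells and 100% = 3 µM Δ7-dafachronic acid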
hgDAF12 conf = confirmation of H. glycines DAF-12 agonists | HEK293 GAL4-hgDAF12 luciferase reporter, agonist mode; percent of butyrate response | hit rate 80% among 3,300 | shares compounds with hgDAF12 agonist | activation, % at 6.8 µM;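 active means mean activation over triplicate wells above the hit cutoff derived from the earlier primary screen, cut at about 11% in these data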;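 further: 0% = DMSO low control and 100% = 2 mM sodium butyrate high control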
LXRb DAF12 ctr = activates human LXR-beta, counter-screen for DAF-12 agonists. shares compounds with hgDAF12 agonist. HEK293 Gal4-LXR luciferase reporter, 24 h. 3,300 tested, under 10 active. AID 743051. activation, % at 6.8 µM;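 active means mean activation of the triplicate above a set limit carried over from the primary screen, none filed active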
* hit, by the source's call; · = not tested or not shown.

SMILES | hgDAF12 agonist | DAX1 inh-1 | hcDAF-12 act | ssDAF12 agonist | DAX1 inh-2 | LXRb hcDAF ctr | hcDAF12 conf | hgDAF12 conf | LXRb DAF12 ctr
C[C@H]1[C@@H](c2ccccc2)OC(O)([C@H](Cc2ccccc2)NC(=O)OC(C)(C)C)CN1C (stereo partly specified) | -0.8 | · | -0.6 | -1.6 | · | · | · | · | ·
CCOC(=O)c1sc(NC(=O)c2cc(-c3cccc(O)c3)on2)c(C(=O)OCC)c1C | -3.8 | 0.6 | -0.2 | -1.7 | 0.3 | · | · | · | ·
Cc1cc2nc(-c3ccc[nH]c3=O)[nH]c2cc1C | 14.8* | 2.6 | 7.6* | 1.2* | -5.0 | 1.5 | 7.9* | 12.2* | 0.9
Clc1ccc(-c2nsc(N3CCOCC3)n2)c(Cl)c1 | 16.1* | 1.8 | 8.6* | 0.7 | 1.3 | 1.0 | 2.6 | 15.9* | 0.7
O=[N+]([O-])c1ccc(NN=Cc2cccc(O)c2)nc1 | 18.4* | 1.2 | 10.1* | 0.7 | 5.6* | 1.1 | 4.0 | 20.7* | 0.8
CCN(CC)c1ccc(/C=C/C(=O)C2C(=O)C=C(C)OC2=O)cc1 (stereo unspecified) | 18.8* | 2.5 | 7.7* | 0.3 | 0.3 | 0.4 | 4.2 | 7.9 | 0.3
CN(C)c1cccc(-c2cnc(N3CCC(C(N)=O)CC3)s2)c1 | 16.5* | · | 6.7* | 1.8* | · | 1.8 | 6.0* | 18.6* | 1.3
O=C(N/N=C/c1c[nH]c2ccccc12)c1cc(-c2ccc(-c3ccccc3)cc2)n[nH]1 | 14.5* | 1.4 | 7.8* | 0.9 | 0.8 | 0.2 | 4.4 | 0.5 | 0.1
O=C(N/N=C/c1c(Cl)cccc1Cl)c1n[nH]c2c1CCCC2 | 7.7 | 1.4 | -0.6 | -1.9 | -1.2 | · | · | · | ·
O=[N+]([O-])c1ccccc1-c1cc(-c2ccccc2O)n[nH]1 | 16.0* | 2.2 | 7.9* | 0.8 | 0.9 | 0.7 | 3.9 | 12.9* | 0.4
Oc1cccc(/C=C/c2ccc3cccc(O)c3n2)c1 | 23.4* | 3.6* | 26.1* | 4.7* | 2.8 | 2.3 | 21.3* | 27.8* | 1.3
O=C(NCc1ccco1)c1c2c(nc3ccccc13)CCC2 | 0.7 | -0.1 | 2.3 | -0.9 | 3.5 | · | · | · | ·
NC(=O)c1ccccc1NC(=O)c1ccc2ccccc2c1 | 22.6* | 2.7 | 11.3* | 3.1* | 0.0 | 1.9 | 9.2* | 22.5* | 1.0
COc1ccc2c(c1)N=CN1CCc3c([nH]c4ccccc34)C3=NCC[C@@]321 | 0.0 | · | -2.2 | -1.6 | · | · | · | · | ·
COC[C@H]1CCCN1c1cccc2c1S(=O)(=O)N1CC[C@H](C1)O2 | 2.3 | -0.4 | -1.5 | -0.5 | · | · | · | · | ·
COc1ccc(-c2c(Cc3ccccc3)nc(NC(=O)c3ccccc3)n2Cc2ccc(OC)cc2OC)cc1 | 4.5 | 0.2 | 2.4 | -1.4 | · | · | · | · | ·
c1ccc2c(-c3csc(-c4ccncc4)n3)c[nH]c2c1 | 28.4* | 0.9 | 13.1* | 1.6* | -0.9 | 0.7 | 14.0* | 15.3* | 0.4
O=C(N[C@@H](Cc1cccnc1)C(=O)N1CCC[C@H]1C(=O)NC1CCCC1)c1ccc(Cl)c(Cl)c1 | 1.5 | -0.1 | -0.2 | -0.8 | · | · | · | · | ·
COc1ccc(C(=O)c2coc3ccc(OC(C)=O)cc23)cc1 | 13.9* | 2.4 | 7.3* | 0.2 | -1.2 | 1.7 | 8.1* | 23.4* | 1.2
O=C(Nc1ccc(Cl)cn1)c1ccccc1F | 15.1* | 2.7 | 6.6* | 1.2* | 2.0 | 1.2 | 7.8* | 17.7* | 0.8
Clc1ccc(-c2cn3cc(Cl)ccc3n2)cc1 | 14.1* | 2.9 | 19.7* | 3.2* | -0.4 | 2.1 | 17.9* | 21.6* | 1.4
C/C(=N\NC(=O)c1ccccc1OCCOc1ccccc1)c1ccccc1F | 0.6 | -3.7 | 0.8 | -0.4 | -0.8 | · | · | · | ·
O=c1cc(-c2cccc(Cl)c2)oc2cccc(O)c12 | 3.0 | 0.9 | 3.1 | -0.5 | 0.4 | · | · | · | ·
